{"source": "PubChem BioAssay AID1159580", "about": "(chemical genetic matrix, 2015)", "assay": "chemical genetic growth profiling, strain panel (AID 1159580);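 also: tested at 20 µM; growth read once vehicle control cultures reached saturation at 30 °C; 1 = growth at the plate median or of vehicle wells; lower values mean less growth of the strain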", "conditions": "S. cerevisiae deletion strains, growth OD", "note": "The campaign covered roughly 5,500 compounds. About 2,000 (36%) were called active. About 18% were inconclusive and are not listed. Some of the results follow. Values without a mark were called inactive. Rule as the data show it: active = normalized growth mostly below about 0.91 (no sharp cut-off); inconclusive = no clear call, values can overlap the other calls; inactive = mostly above about 0.92.", "data": [{"smiles": "Nc1ccc(CCN2CCN(c3cccc(C(F)(F)F)c3)CC2)cc1", "values": [{"measurement": "normalized growth", "setting": "locus YAL040C, strain CLN3, stronger effect = lower value", "result": 1.05}, {"measurement": "normalized growth", "setting": "locus YCL061C, strain MRC1 (second series), stronger effect = lower value", "result": 0.973}, {"measurement": "normalized growth", "setting": "locus YDR363W, strain ESC2, stronger effect = lower value", "result": 0.894}, {"measurement": "normalized growth", "setting": "locus YER002W, strain NOP16, stronger effect = lower value", "result": 1.03}, {"measurement": "normalized growth", "setting": "locus YGR229C, strain SMI1, stronger effect = lower value", "result": "0.501 (active)"}, {"measurement": "normalized growth", "setting": "locus YMR307W, strain GAS1, stronger effect = lower value", "result": 1.02}, {"measurement": "normalized growth", "setting": "locus YNL175C, strain NOP13, stronger effect = lower value", "result": 1.02}, {"measurement": "normalized growth", "setting": "locus YNL197C, strain WHI3, stronger effect = lower value", "result": 1}, {"measurement": "normalized growth", "setting": "locus YNL224C, strain SQS1, stronger effect = lower value", "result": 1.01}, {"measurement": "normalized growth", "setting": "locus YOR083W, strain WHI5 (second series), stronger effect = lower value", "result": 1.02}]}]}
